Most compounds without a hit are left out; they make up all but 3.1% or so of the library.
Tau fluor counter: Counterscreen qHTS for Inhibitors of Tau Fibril Formation, Fluorescence Polarization; Potency, µM (doses to about 57.7 µM), without a hit: at the top dose activity change, negative = decrease; tau K18 P301L Alexa594 fluorescence, heparin fibrillization; 280,000 tested, 0.93% active; further: nearly all actives have a fitted effect of over 55% in size
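Human K18 P301L tau (15 uM unlabeled plus 0.24 uM Alexa 594-labeled, final) in 100 mM sodium acetate pH 7 was mixed with compound and 20 uM heparin and incubated 6 hr at 37 C.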
TR SRC2 fluor cs: Total Fluorescence Counterscreen for Inhibitors of the Interaction of Thyroid Hormone Receptor and Steroid Receptor Coregulator 2 | TRb/SRC2 Texas Red total fluorescence interference | Potency, µM (highest dose often 106 µM), for inactives: top-dose fluorescence change, negative = quenching | 280,000 tested, 0.29% active; active means well fitted curve in either direction with a large enough effect; inconclusive means small, poorly fitted or top-dose-only effect
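Flags fluorescent or light-absorbing compounds by total fluorescence, S + 2P, at 555 nm excitation and 632 nm emission. Mixture: 20 nM Texas Red SRC2 peptide, 0.6 uM human TRb LBD, 1 uM T3, 5% DMSO; compound exposure 5 h at ambient temperature.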
Tau FP inhib: qHTS for Inhibitors of Tau Fibril Formation, Fluorescence Polarization; 280,000 tested, 0.39% active; K18 P301L tau heparin fibrillization, Alexa594 FP, 6 h; Potency, µM (doses to about 57.7 µM), without a hit: at the highest dose activity, negative = inhibition, hits mostly inhibitors; further: nearly all actives have a fitted effect of over 55% in size
Target sequence (P10636 561-689 P618L limits assumed): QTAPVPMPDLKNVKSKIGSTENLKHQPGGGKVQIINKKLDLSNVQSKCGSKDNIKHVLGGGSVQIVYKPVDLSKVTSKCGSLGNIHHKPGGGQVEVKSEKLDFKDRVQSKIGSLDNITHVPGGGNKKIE
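Human tau K18 […] P301L fragment, 15 uM unlabeled plus 0.24 uM Alexa 594-labeled tau (final), with compound and 20 uM heparin in 100 mM sodium acetate pH 7; 6 hr at 37 C, then Alexa 594 FP read.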
TRb-SRC2 inh: qHTS for Inhibitors of the Interaction of Thyroid Hormone Receptor and Steroid Receptor Coregulator 2. Thyroid hormone receptor beta (Homo sapiens), P10828. TRbeta-SRC2 peptide binding, fluorescence polarization; receptor liganded with 1 µM T3. Potency, µM (titrated, usually from 106 µM), for inactives: at the top dose activity change, negative = inhibition, actives largely listed as inhibitors. 280,000 tested, 0.065% active;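 further: plate controls were bound peptide for no effect and peptide without receptor for full effect; nearly all actives have a fitted effect of over 50% in size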
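A fluorescence polarization screen tested compounds at multiple concentrations against complex formation between 0.6 uM TRb ligand-binding domain and 20 nM Texas Red SRC2 peptide, with 1 uM T3 present; readout after 5 hr.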
RGS12 GoLoco inh: qHTS Assay for Inhibitors of RGS12 GoLoco Motif Activity (Red Fluorophore). Guanine nucleotide-binding protein G(i) subunit alpha-1 (Homo sapiens), P63096. Gai1:RGS12 GoLoco peptide FP, rhodamine, 10 min. Potency, µM (doses to about 61.6 µM), without a hit: at the top dose activity, negative = inhibition, usual class: inhibitors. 230,000 tested, 0.44% active. AID 880, 2007; active means well fitted inhibition curve with a large enough effect, not every such curve was filed as active; inactive means no such curve, though single readings can be large or run the other way; further: nearly all actives have a fitted effect of over 30% in size
Target sequence (P63096 whole entry, looked up): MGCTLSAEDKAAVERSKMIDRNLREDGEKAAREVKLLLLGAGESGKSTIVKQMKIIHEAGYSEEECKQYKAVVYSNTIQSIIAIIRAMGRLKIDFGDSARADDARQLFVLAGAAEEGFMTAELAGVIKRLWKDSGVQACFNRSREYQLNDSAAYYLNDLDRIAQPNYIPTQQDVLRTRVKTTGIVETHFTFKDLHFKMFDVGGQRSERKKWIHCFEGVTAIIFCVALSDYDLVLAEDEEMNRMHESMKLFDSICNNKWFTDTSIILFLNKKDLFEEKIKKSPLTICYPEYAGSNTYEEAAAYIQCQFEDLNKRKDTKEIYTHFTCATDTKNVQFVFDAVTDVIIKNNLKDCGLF
Tau ThT inhib: qHTS for Inhibitors of Tau Fibril Formation, Thioflavin T Binding | 270,000 tested, 2.1% active | Microtubule-associated protein tau (Homo sapiens), P10636 | recombinant tau K18 P301L (four-repeat tau fragment), heparin-induced fibrillization, ThT fluorescence | AID 1460, 2008 | Potency, µM (doses to about 57.4 µM), without a hit: at the highest dose activity, negative = inhibition, most hits filed as inhibitors; further: nearly all actives have a fitted effect of over 55% in size
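Heparin-induced fibrillization of the P301L-mutant K18 repeat-domain fragment of human tau was followed by ThT binding in quantitative high-throughput format.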
Numbers without * were called inactive; ? = inconclusive; / = no result shown; [ ] = dose if it differs, or a comment. Unless noted, the call rests on the fitted dose curve; in most records, active means well fitted curve in the direction sought with a large enough effect; inconclusive means small, poorly fitted or top-dose-only effect, or another doubt; inactive means no such curve, though single readings can be large; an effect the other way counts as inactive or inconclusive. Unless noted, on the % scale 0 is the no-effect control and ±100 the full control effect; potency means the concentration at half of the fitted maximal effect.

SMILES | Tau fluor counter | TR SRC2 fluor cs | Tau FP inhib | TRb-SRC2 inh | RGS12 GoLoco inh | Tau ThT inhib
COc1ccc(NC(=O)CSc2ccc(-c3cccs3)nn2)c(OC)c1 | -18.1% | -3.9% | -7.0% | -5.1% | 13.2% | -6.3%
CC1=C(C(=O)Nc2ccccc2)C(c2ccccc2[N+](=O)[O-])NC(=O)N1 (centres undefined) | ? | -4.1% | ? | -5.3% | 54.1% | 25.1µM*
CCOc1ccc(NC(=O)NC(C)c2c(-n3cccc3)sc3c2CCN(CC)C3)cc1 (centres undefined) | ? | 4.2% | 11.7% | -6.6% | / | -12.9%
CC(C)(CSc1ncccn1)NS(=O)(=O)c1ccccc1 | -6.5% | -2.9% | 12.7% | 14.8% | 16.1% | 2.5%
O=C(CN1CC[n+]2c(-c3cccs3)csc21)c1ccc(-c2ccccc2)cc1 | 22.2% | 1.3% | 5.1% | -8.1% | 38.4% | 27.0%
CN(C)c1ccc(NC(=S)NC(=O)/C=C/c2ccc(Cl)cc2)cc1 | ? | 1.0% | -6.3% | 1.7% | 14.0% | 10µM*
COc1ccc(/C=N/N(Cc2ccccc2)c2ccccc2)cc1O | 14.1µM*[quencher] | -2.9% | ? | 1.0% | 5.3% | ?
Cc1cc(O)ccc1C1(c2ccc(O)cc2C)OC(=O)c2ccccc21 | ? | 0.5% | -6.5% | -7.8% | -2.2% | -5.9%
Cc1cccc(NC(=O)CC2Nc3cccc4cccc(c34)NC2=O)c1 (centres undefined) | 8.91µM*[quencher] | -1.7%[11.2 µM] | 0.7% | 4.2%[11.2 µM] | 1.6% | ?
COc1ccc(N/C=C\C(=O)c2ccc3c(c2)OCO3)cc1 | -27.7% | -0.1% | 3.5% | 0.3% | 8.6% | ?
O=c1[nH]c(S)c(/C=C2\C=Nc3ccccc32)s1 | ? | -5.6% | ? | 0.1% | 5.6% | 1.41µM*
Cc1ccc(CCNC(=O)c2c[nH]c3ccc(S(=O)(=O)Nc4ccc(C)cc4C)cc3c2=O)cc1 | ? | -60.8% | 4.47µM* | -18.7% | / | 5.8%
COc1cccc(CNC(=O)CN2C(=O)CCCc3ccccc32)c1OC | -1.9% | 20µM*[quencher] | 0.6% | -8.6% | / | -7.5%
Cc1cccc(CCNC(=O)c2c[nH]c3ccc(S(=O)(=O)Nc4ccccc4F)cc3c2=O)c1 | ? | ? | 7.08µM* | -19.6% | / | 13.7%
CCN(CC)c1ccc(NC(=O)Cn2c(C(C)NC(=O)c3ccccc3)nc3ccccc32)cc1 (centres undefined) | -13.1% | -0.4% | 9.8% | -2.4% | 5.1% | -8.8%
Cc1cc(Cl)ccc1N1C(=O)CC(NNC(=O)c2cccnc2)C1=O (centres undefined) | -0.9% | -1.8% | 0.7% | -12.5% | 14.7% | -8.9%
Cc1cc(C)cc(NS(=O)(=O)c2ccc3[nH]cc(C(=O)NC4CCCCC4)c(=O)c3c2)c1 | ? | -1.3% | 7.94µM* | 0.5% | / | ?
CC1=C(C#N)C(=O)NC(=O)/C1=C\c1ccc(-c2ccc(C)cc2[N+](=O)[O-])o1 | ? | -2.0% | ? | -4.8% | -3.6% | 15.8µM*
CCOc1ccc(-c2csc(/C(C#N)=C\c3ccc(O)c([N+](=O)[O-])c3)n2)cc1 | 7.08µM*[quencher] | -0.2% | ? | 11.6% | 16.2% | 1.26µM*
CCCNC(=S)Nc1cccc(C(F)(F)F)c1 | -10.0% | -3.0% | 4.6% | -3.6% | -0.5% | -7.6%
Cc1ccc(/C=C2\SC(N3CCCC3)=NC2=O)cc1 | -2.0% | -0.9% | 2.2% | 3.8% | 20.3% | ?
CCOC(=O)c1c(CSc2ccsc2)n(C)c2cc(Br)c(O)c(CN(C)C)c12 | -20.2% | -1.4% | 5.8% | -1.3% | 6.5% | ?
Nc1nonc1C(=O)N/N=C/c1cccc([N+](=O)[O-])c1 | 9.8% | -3.5%[53 µM] | 13.3% | 2.0%[53 µM] | -0.6% | -5.5%
COc1cc(CNc2nc3ccccc3n2C)cc(OC)c1OC | 3.3% | -0.5% | 2.5% | 0.6% | -13.3% | 2.5%
COc1ccc(-c2cc(C(F)(F)F)nc(SCCC(=O)Nc3cccc(OC)c3)n2)cc1 | ? | -0.1% | ? | -0.5% | / | -12.8%
O=C(OCc1nnc(-c2ccc(Cl)cc2)o1)c1ccc(=O)n(Cc2ccccc2)n1 | -12.5% | 0.7% | 6.5% | -19.6% | 8.8% | -12.3%

Source: PubChem BioAssay
